Only some compounds are listed: those with a hit (about 10% of all), similar ones and a draw of the others.
GLS inh – inhibitors of human glutaminase (GLS); 410,000 tested, 0.21% active; Potency, µM (titrated, usually from 45.5 µM), inactives show top-dose activity change, negative = inhibition, usual class: inhibitors; GLS enzymatic activity, qHTS titration; AID 624170; also: % is scaled to controls: 0 for no effect and ±100 for the full control effect
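Assay buffer: 45 mM KH2PO4 pH 8.2, 0.02% Tween-20. hKGA acts on L-glutamine (1 mM solution added); product glutamate is reported by an oxidase/peroxidase Amplex Red coupling, with fluorescence taken at baseline and 30 min.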
JMJD2A Tudor – inhibitors of human JMJD2A Tudor domain; AID 504339; 390,000 tested, 4.4% active; Potency, µM (doses to about 114 µM), without a hit: at the highest dose activity change, negative = inhibition, usual class: inhibitors; AlphaScreen JMJD2A-Tudor / H3K4me3 peptide binding; also: % is scaled to controls: 0 for no effect and ±100 for the full control effect; nearly all actives have a fitted effect of over 50% in size
G9a block – G9a (human) methyltransferase inhibition; Potency, µM (titrated, usually from 102 µM), without a hit: top-dose activity, negative = inhibition, hits mostly inhibitors; 350,000 tested, 8.8% active; G9a H3K9 monomethylation, AlphaScreen, 2 h; also: % is scaled to controls: 0 for no effect and ±100 for the full control effect; nearly all actives have a fitted effect of over 75% in size
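AlphaScreen detection with an anti-monomethyl H3K9 antibody quantified product after a 2 h room-temperature reaction containing 500 nM biotinylated H3K9 peptide, 20 µM SAM and 20 nM enzyme, which had been preincubated 15 min with compound.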
L3MBTL1 block – inhibitors of human L3MBTL1; Potency, µM (series often up to 57.1 µM), without a hit: at the top dose activity, negative = inhibition, actives largely listed as inhibitors; AlphaScreen L3MBTL1–H3K9me1 peptide binding; 230,000 tested, 0.66% active; also: % is scaled to controls: 0 for no effect and ±100 for the full control effect; nearly all actives have a fitted effect of over 60% in size
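AlphaScreen assay: L3MBTL1 (50 nM final) was preincubated 30 min at room temperature with biotinylated H3(1-15)K9me1 peptide (75 nM final), then 30 min with library compounds; streptavidin donor and nickel chelate acceptor beads (10 ug/mL final) added, 30 min dark.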
BAZ2B block – blocks human BAZ2B | Q9UIF8 | AlphaScreen BAZ2B-H3K14Ac peptide displacement | Potency, µM (titrated, usually from 114 µM), for inactives: at the highest dose activity change, negative = inhibition, actives largely listed as inhibitors | 360,000 tested, 4.4% active; also: % is scaled to controls: 0 for no effect and ±100 for the full control effect; nearly all actives have a fitted effect of over 60% in size
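BAZ2B 50 nM plus b-H3(5-23)K14Ac 50 nM, PBS pH 7.4/0.01% Tween-20, 30 min RT; compound added (max 110 uM), 30 min RT; streptavidin donor/Ni-chelate acceptor beads 10 ug/mL final, 20 min dark; AlphaScreen read.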
HP1b chromo inh – inhibitors of HP1-beta chromodomain binding to methylated histone tails; 390,000 tested, 0.56% active; AID 540317; Potency, µM (top dose mostly 114 µM), for the others: at the top dose activity change, negative = inhibition, actives largely listed as inhibitors; AlphaScreen HP1-beta / biotin-H3K9me3 peptide binding; also: nearly all actives have a fitted effect of over 70% in size
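HP1-beta protein (50 nM final) preincubated 30 min at room temperature with biotinylated H3(1-18)K9me3 peptide (50 nM) in PBS pH 7.4, 0.01% Tween-20, then compound added for 30 min. AlphaScreen streptavidin donor/nickel chelate acceptor beads (10 ug/mL final), 30 min dark, luminescence read.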
* hit, by the source's call; u = inconclusive; x = no result given; [ ] = remark or other dose. Calls follow the shape of the dose curve; as a rule, active = well fitted curve in the direction sought with a large enough effect; inconclusive = small, poorly fitted or top-dose-only effect, or another doubt; inactive = no such curve, though single readings can be large; an effect the other way counts as inactive or inconclusive. Potency is read from the fitted curve at half-maximal effect.

SMILES	GLS inh	JMJD2A Tudor	G9a block	L3MBTL1 block	BAZ2B block	HP1b chromo inh
COc1ccc(N2CCN(c3oc(/C=C/c4ccc(F)cc4)nc3C#N)CC2)cc1	2.2%	-33.0%	u	x	-30.7%	-3.2%
Cc1nc(SCC(=O)Nc2nc3ccccc3s2)c(C#N)c(C)c1C	-2.8%	3.0%	10µM*	10.2%	-1.3%	41.7%
CCOC(=O)CC(NC(=O)CCc1c(C)nc2cc(-c3ccccc3)nn2c1C)c1ccc(C)cc1 (stereo not given)	-9.4%	-6.4%	-0.6%[59 µM]	x	-12.1%	53.8%
CCOC(=O)C(=NC1CCS(=O)(=O)C1)NNc1ccccc1Cl (stereo not given)	7.7%	-8.1%[11.4 µM]	u	x	u	u
COc1cc(OC)cc(-c2nc3ccccc3c(=O)n2OC(=O)c2ccc(Br)cc2)c1	9.7%	20µM*	u	4.1%	u	7.8%
COc1ccccc1N1CCN(C(=O)C2CC2)CC1	0.0%	-4.1%	x	x	x	19.9%
CC(=O)c1cc(-c2ccccc2)n(CCC(=O)Nc2ccc(C(C)C)cc2)c1C	0.1%	-34.0%	u	x	u	23.3%
COc1ccc(S(=O)(=O)NCc2ccccn2)cc1Br	-2.4%	-18.8%	x	10.7%	11.4%	40.1%
CNC1=C(N(C(C)=O)c2ccc(Br)cc2)C(=O)c2ccccc2C1=O	6.6%	-22.7%	u	-9.6%	u	-10.5%
Cc1cccc(NC(=O)CCC(=O)OCC(=O)c2ccc(Oc3ccc([N+](=O)[O-])cc3)cc2)c1	-2.6%	-18.5%	8.91µM*	2.5%	-3.7%	-4.1%
OCC[C@H]1C[C@H](O)[C@@H](O)[C@]2(Cc3ccccc3O2)O1	-3.4%	-3.6%	-0.6%[12.7 µM]	-1.9%	11.0%	43.6%
Cn1c(=O)[nH]c(=O)c2c1nc(SCC(O)CO)n2CCCc1ccccc1 (stereo not given)	-4.5%	-4.1%	-3.5%	-9.2%	-27.7%	67.8%
O=[N+]([O-])c1cc(-c2csc(NCCc3nc4cc(C(F)(F)F)ccc4n3CCCO)n2)ccc1Cl	-7.0%	44.7µM*	x	x	x	1.8%
O=C(CN1C(=O)COc2ccc(Cl)cc21)Nc1ccc(F)cc1	16.3%	0.7%	23.2%[59 µM]	x	-4.4%	42.0%
CCCN1C(=O)C(Cc2nc3ccccc3c(=O)n2CC)c2cc(Br)ccc21 (stereo not given)	-13.3%	-24.2%	-36.8%[59 µM]	x	-36.4%	17.6%
CCOC(=O)C(=NC1CCCCC1)NNc1cccc(C(F)(F)F)c1	22.2%	-35.6%	50.1µM*	-5.2%	-27.0%	2.9%
Cc1cc(OCCn2ccnc2)ccc1C(C)C	2.6%	3.16µM*	14.1µM*	10.0%	44.7µM*	50.1µM*
CC(C)(c1cc(Cl)c(O)c(CN2CCOCC2)c1)c1cc(Cl)c(O)c(CN2CCOCC2)c1	19.5%	-33.1%	x	x	x	-14.3%[57 µM]
CCOC(=O)C(Cc1ccccc1)C(=O)Nc1ccc(N(CC)CC)cc1 (stereo not given)	14.8%	50.1µM*	3.55µM*	-25.6%	u	u
NS(=O)(=O)c1ccc(NC(=S)NC2CC2)cc1	8.5%	-15.2%	10µM*	-0.2%	-25.6%	-11.3%
CC(C)c1ccc(NC2CCCN(C(=O)c3cccnc3)C2)cc1 (stereo not given)	-5.1%	-26.9%	79.4µM*	x	-23.4%	16.5%
NNC(=O)c1nc[nH]c1C(=O)Nc1ccccn1	24.4%	2.82µM*	-30.6%	u	2.51µM*	37.5%
Cc1nc(-c2cccc(F)c2)sc1CCNC(=O)C(=O)Nc1ccc2c(c1)OCO2	5.1%	-11.8%	13.5%[59 µM]	x	-5.3%	19.8%[57 µM]
CCOc1ccc(NC(=O)CCc2nc3cccnc3n2-c2ccccc2)cc1	-2.5%	-26.5%	-25.7%[59 µM]	x	-21.4%	31.3%
COc1ccc(N2C3=C(CC4=C2CC(C)(C)CC4=O)C(=O)CC(C)(C)C3)cc1	u	u	u	1.5%	0.3%	-5.1%
COc1ccc(NC(=O)C2C3C=CC(O3)C2C(=O)O)cc1 (stereo not given)	10.9%	-18.5%	39.8µM*	2.0%	-0.7%	24.8%
CSCc1cccc(C(=O)OC(C)C(=O)Nc2c(C)n(C)n(-c3ccccc3)c2=O)c1 (stereo not given)	2.4%	5.2%	8.91µM*	28.1%	7.1%	38.9%

Compound activity (PubChem)
